In PubChem BioAssay one finds composite z-score, composite Z-score and z-score data, which are given here for six molecules.

The target in one assay is Albumin (Bos taurus) (UniProt P02769). Put plainly: compounds binding labelled BSA control protein – biochemical, small-molecule microarray, Alexa647 label, 635/667 nm fluorescence, artefact control for SMM control protein annotation, profiling panel (AID 1118).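 Note: score merges 667 nm emission intensity and signal-to-noise per printed compound spot.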 As to conditions: BSA-A647 binding, fluorescence 635 nm, higher = more signal.
Albumin (Bos taurus), sequence (P02769 whole entry, looked up): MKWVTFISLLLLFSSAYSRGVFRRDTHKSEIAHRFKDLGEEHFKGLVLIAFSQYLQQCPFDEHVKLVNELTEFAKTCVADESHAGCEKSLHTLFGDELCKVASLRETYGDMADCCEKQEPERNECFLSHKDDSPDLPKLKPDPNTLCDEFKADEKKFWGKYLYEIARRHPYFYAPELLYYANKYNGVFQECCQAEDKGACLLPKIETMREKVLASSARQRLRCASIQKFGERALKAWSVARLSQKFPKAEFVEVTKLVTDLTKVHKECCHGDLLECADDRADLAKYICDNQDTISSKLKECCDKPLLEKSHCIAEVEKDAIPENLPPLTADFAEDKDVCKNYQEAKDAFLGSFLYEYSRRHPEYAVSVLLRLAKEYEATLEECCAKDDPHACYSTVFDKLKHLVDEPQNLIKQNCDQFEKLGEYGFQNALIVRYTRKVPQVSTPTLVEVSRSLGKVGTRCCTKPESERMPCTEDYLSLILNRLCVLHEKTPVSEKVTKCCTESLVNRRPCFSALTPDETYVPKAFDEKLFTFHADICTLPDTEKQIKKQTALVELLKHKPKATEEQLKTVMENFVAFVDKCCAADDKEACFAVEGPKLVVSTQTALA
Assay [1] can be described thus: probe aXIP binding to arrayed compounds – biochemical, NeuroSMM set, 635/667 nm fluorescence, primary screen (AID 1119).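 Note: probe is the protein aXip251-270 applied at 1 µg/mL to compound-printed slides; binding of probe to printed compounds measured as 667 nm fluorescence plus signal to noise.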 Particulars: small-molecule microarray, higher = more signal, called active from +8 up or from −8 down.
Assay [2] is described as follows: probe aNOTCH3 binding on compound microarray – biochemical, small-molecule microarray, 635/667 nm fluorescence, primary screen (AID 1120).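 Note: probe is a biotin-tagged antibody raised against NOTCH3 rather than NOTCH3 protein; score merges spot fluorescence near 667 nm with spot signal to noise.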 As to conditions: higher = more signal.
The nature of assay [3]: probe aNOTCH2 binding on compound microarray – biochemical, small-molecule microarray, 635/667 nm fluorescence, primary screen (AID 1121).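 Note: score merges feature fluorescence read at 667 nm with its signal to noise.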 As to conditions: higher = more signal.
Assay [4] has as its target Carbonic anhydrase 2 (Homo sapiens) (UniProt P00918). Put plainly: compounds binding carbonic anhydrase 2 – biochemical, small-molecule microarray, Alexa647-labelled CAII, profiling panel (AID 1122). As to conditions: CAII-A647 binding fluorescence, higher = more signal.
A short description of assay [5]: COS7 lysate on small-molecule microarray, probe aHis, 635 nm (AID 1123).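 Note: z-score combines 667nm fluorescence intensity with signal-to-noise per printed compound spot.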 Particulars: COS7 cell lysate, fluorescence, higher = more signal.
A short description of assay [6]: probe aLAP1 signal on lysate-treated microarray – cell lysate, small-molecule microarray, COS7 lysate, primary screen (AID 1124).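 Note: lysate comes from COS7 cells expressing LAP1 and is applied at 0.3 µg/mL; score merges spot fluorescence near 667 nm with signal-to-noise over triplicate slides.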 As to conditions: probe aLAP1, fluorescence, higher = more signal.
In a further assay the test system is Sam68 (KHDRBS1). Put plainly: compounds binding KHDRBS1 protein – biochemical, small-molecule microarray, 635 nm fluorescence, primary screen (AID 1125).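 Note: score merges 667 nm channel intensity with signal to noise over triplicate slides.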 As to conditions: higher = more signal.
Assay [7] concerns Chordin-like protein 2 (CHRDL2). As to the kind of experiment: compounds binding chordin-like 2 – biochemical, small-molecule microarray, 635 nm fluorescence, primary screen (AID 1126).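 Note: printed compound slides probed with Chrdl2 protein at 4 µg/mL for 1 h at 4 C; score merges 667 nm emission intensity with signal to noise over three replicate slides.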 Particulars: fluorescence 635 nm, higher = more signal.
Assay [8] has as its target Concanavalin-A (Canavalia ensiformis) (UniProt P02866). Put plainly: compounds binding concanavalin A lectin – biochemical, small-molecule microarray, Alexa647 label, 635 nm, artefact control for SMM control protein annotation, primary screen (AID 1127).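 Note: z combines 667 nm emission intensity with signal-to-noise across three replicate slides.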 Particulars: ConA-A647 binding fluorescence, higher = more signal.
Assay [9] can be described thus: compounds binding Alexa647 anti-His antibody – biochemical, small-molecule microarray, 635 nm fluorescence, artefact control for SMM control protein annotation, primary screen (AID 1128).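 Note: score merges feature fluorescence with signal-to-noise for each printed compound spot.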 As to conditions: higher = more signal.
The subject of assay [10] is Human papillomavirus type 1a E7 protein (residues 1-88). Put plainly: HPV1a E7 small-molecule binders, primary screen, biochemical, small-molecule microarray, residues 1-88, 635 nm (AID 1129). As to conditions: small-molecule microarray binding, fluorescence 635 nm; higher = more signal.
In assay [11] the target is Focal adhesion kinase 1 (Homo sapiens) (UniProt Q05397). As to the kind of experiment: PTK2 protein binding on printed compound slides – biochemical, small-molecule microarray, 635/667 nm fluorescence, BSA, DTT, primary screen (AID 1130).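 Note: composite of spot emission at 667 nm and signal to noise over triplicate slides.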 Particulars: 635 nm fluorescence, higher = more signal.
Focal adhesion kinase 1 (Homo sapiens), sequence (Q05397 whole entry, looked up): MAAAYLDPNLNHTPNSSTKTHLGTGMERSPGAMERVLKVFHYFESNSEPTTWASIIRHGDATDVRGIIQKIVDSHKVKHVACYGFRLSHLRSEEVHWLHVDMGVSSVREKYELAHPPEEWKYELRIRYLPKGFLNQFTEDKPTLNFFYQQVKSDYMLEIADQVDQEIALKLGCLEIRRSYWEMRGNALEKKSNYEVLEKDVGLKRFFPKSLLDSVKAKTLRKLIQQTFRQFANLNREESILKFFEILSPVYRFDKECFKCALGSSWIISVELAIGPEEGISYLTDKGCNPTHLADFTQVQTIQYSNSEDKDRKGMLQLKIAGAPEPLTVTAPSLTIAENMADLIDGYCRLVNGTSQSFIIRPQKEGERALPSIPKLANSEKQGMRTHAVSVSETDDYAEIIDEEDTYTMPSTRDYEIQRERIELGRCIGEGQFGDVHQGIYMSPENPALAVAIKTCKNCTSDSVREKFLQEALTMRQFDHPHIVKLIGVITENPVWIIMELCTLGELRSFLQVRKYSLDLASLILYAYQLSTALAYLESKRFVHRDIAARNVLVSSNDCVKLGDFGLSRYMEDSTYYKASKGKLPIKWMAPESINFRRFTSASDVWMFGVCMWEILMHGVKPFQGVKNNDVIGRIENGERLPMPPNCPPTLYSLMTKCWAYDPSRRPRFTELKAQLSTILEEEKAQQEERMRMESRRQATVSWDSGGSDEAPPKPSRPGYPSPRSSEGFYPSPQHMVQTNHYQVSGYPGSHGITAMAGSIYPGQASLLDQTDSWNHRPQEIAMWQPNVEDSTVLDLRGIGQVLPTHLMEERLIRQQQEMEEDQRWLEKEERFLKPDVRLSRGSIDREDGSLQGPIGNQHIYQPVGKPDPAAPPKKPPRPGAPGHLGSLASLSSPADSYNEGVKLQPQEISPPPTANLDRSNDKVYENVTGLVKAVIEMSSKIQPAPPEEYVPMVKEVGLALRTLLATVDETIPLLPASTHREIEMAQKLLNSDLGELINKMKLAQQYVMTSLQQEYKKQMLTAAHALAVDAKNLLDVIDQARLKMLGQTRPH
Assay [12] has as its system Fibrinogen (Alexa647-labelled). As to the kind of experiment: Alexa647-fibrinogen binding to printed small molecules – biochemical, small-molecule microarray, 635/667 nm fluorescence, artefact control for SMM control-protein annotation, profiling panel (AID 1131).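 Note: z-score merges 667 nm fluorescence with per-spot signal-to-noise over triplicate slides.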 Particulars: fibrinogen-A647 binding fluorescence, higher = more signal.
Assay [13] has as its target Follistatin (Homo sapiens) (UniProt P19883). Put plainly: FST protein binding to printed compounds – biochemical, small-molecule microarray, 635/667 nm fluorescence, primary screen (AID 1132). Particulars: 635 nm fluorescence, higher = more signal.
Assay [14] deals with Fibroblast growth factor 2 (Homo sapiens) (UniProt P09038). Put plainly: basic fibroblast growth factor binding to printed compounds – biochemical, small-molecule microarray, 635/667 nm fluorescence, primary screen (AID 1133). Particulars: FGF2, fluorescence 635/667, higher = more signal.
Fibroblast growth factor 2 (Homo sapiens), sequence (P09038 whole entry, looked up): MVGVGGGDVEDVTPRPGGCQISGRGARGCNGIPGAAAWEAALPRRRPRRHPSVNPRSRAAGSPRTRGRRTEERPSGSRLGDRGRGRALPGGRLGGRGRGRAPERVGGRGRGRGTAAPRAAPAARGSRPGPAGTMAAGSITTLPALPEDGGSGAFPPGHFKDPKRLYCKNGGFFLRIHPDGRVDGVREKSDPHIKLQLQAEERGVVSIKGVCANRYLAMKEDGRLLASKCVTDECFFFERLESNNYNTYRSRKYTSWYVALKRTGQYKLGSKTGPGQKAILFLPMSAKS
The nature of assay [15]: JC-1 mitochondrial potential readout, lung cancer cells – cell-based, A549, JC-1 fluorescence, basal, 24 h, 100 nL, profiling panel (AID 1138).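 Note: A549 lung adenocarcinoma cells under basal conditions with no added stimulus; test concentration not given here.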 As to conditions: higher = more signal.
The test system of another assay is Lefty1. Put plainly: Lefty1 protein binding to printed compounds – biochemical, small-molecule microarray, 635/667 nm fluorescence, primary screen (AID 1139). Particulars: fluorescence 635/667, higher = more signal.
Assay [16] has as its system wheat germ agglutinin (Triticum aestivum), Alexa647-labelled. As to the kind of experiment: Alexa647-WGA lectin binding to printed small molecules – biochemical, small-molecule microarray, 635/667 nm fluorescence, artefact control for SMM control-protein annotation, profiling panel (AID 1140).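 Note: score merges 667 nm feature emission with signal to noise over triplicate slides.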 As to conditions: WGA-A647 binding, 635 nm fluorescence, higher = more signal.

Assay [17] addresses Luciferin 4-monooxygenase (Photinus pyralis) (UniProt P08659). Put plainly: inhibition of purified Photinus pyralis luciferase – biochemical, luminescence, purified enzyme, 2006 set, primary screen (AID 1141).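 Note: cell-free assay with purified firefly luciferase at 100 ng per well in PBS; test concentration not given here.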 Particulars: purified firefly luciferase, SteadyGlo luminescence, 30 min; higher = more signal, called active from +8 up or from −8 down.

Molecules are shown by their SMILES. Active and inactive are the calls of the source.

Concanavalin-A (Canavalia ensiformis), sequence (P02866 whole entry, looked up): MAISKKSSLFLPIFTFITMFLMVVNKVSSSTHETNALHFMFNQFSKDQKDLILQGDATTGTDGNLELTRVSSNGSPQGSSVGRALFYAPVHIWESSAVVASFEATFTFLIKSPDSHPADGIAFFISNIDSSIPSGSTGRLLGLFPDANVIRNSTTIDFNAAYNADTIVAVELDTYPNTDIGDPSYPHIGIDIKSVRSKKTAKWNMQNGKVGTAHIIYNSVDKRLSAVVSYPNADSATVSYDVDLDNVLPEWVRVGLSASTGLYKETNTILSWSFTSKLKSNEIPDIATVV
Luciferin 4-monooxygenase (Photinus pyralis), sequence (P08659 whole entry, looked up): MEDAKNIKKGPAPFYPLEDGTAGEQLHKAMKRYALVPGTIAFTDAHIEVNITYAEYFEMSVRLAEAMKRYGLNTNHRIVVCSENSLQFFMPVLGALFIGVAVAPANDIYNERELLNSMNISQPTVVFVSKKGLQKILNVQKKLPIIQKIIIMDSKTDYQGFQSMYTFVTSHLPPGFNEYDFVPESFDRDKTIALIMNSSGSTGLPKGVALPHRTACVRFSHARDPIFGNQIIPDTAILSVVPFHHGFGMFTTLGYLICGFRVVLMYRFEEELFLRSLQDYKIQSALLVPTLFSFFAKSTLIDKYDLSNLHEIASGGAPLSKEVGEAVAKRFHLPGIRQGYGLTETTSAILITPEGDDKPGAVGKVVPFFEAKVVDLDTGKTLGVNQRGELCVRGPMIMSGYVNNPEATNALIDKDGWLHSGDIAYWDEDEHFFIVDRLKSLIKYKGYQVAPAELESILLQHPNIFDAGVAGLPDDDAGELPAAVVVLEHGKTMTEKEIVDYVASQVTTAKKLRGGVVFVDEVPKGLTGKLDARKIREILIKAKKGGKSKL
Follistatin (Homo sapiens), sequence (P19883 whole entry, looked up): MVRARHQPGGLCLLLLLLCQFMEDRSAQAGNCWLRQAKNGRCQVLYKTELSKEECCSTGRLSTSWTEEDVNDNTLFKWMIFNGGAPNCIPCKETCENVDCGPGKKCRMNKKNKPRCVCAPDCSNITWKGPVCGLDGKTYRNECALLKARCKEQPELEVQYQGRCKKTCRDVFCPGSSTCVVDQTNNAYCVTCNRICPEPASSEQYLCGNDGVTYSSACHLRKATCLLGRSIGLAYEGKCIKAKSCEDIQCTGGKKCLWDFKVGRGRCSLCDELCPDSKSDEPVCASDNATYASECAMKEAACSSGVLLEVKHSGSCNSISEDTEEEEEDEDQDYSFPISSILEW

Take `CC(C)(C)OC(=O)CC[C@]1(C(=O)NCC(O)CO)N=C(c2ccc(OCCCO)cc2)O[C@H]1c1ccccc1` (stereo not given in full): the composite z-score with Albumin (Bos taurus) was 0.902; in [2], -0.0678; in assay [3] it was -0.0843; in assay [4], 0.873; in assay [5], 3.11; in assay [6] it was 0.0605. The composite z-score with Sam68 (KHDRBS1) was 0.723; in [7] it was -0.852; in [8] it was -0.137; in assay [9], 0.872; in [10] it was 0.937; in [11], -0.216. The composite z-score in assay [12] is 0.118; in [13], -0.786; in [14] it was -0.494; in the assay with Lefty1 it was -1.71; in assay [16], 0.94. In [1], the composite Z-score was 0.561 (inactive). For the same molecule, the z-score was 0.0908 in assay [15] and -1 (inactive) in [17].
For the molecule `O=C1NC(=O)C2C1C=CC(C(O)c1c(F)cccc1Cl)N2Nc1ccc(Cl)cc1Cl` (stereo not given), the composite z-score with Albumin (Bos taurus) was found to be 1.04; in assay [2], 0.525; in assay [3], 0.232; in assay [4] it was 0.599; in assay [5], 3.11; in assay [6], 1.12. Also, the composite z-score in the assay with Sam68 (KHDRBS1) is 0.79; in [7], -0.879; in assay [8] it was 0.44; in [9] it was 1.23; in [10], 1.2; in [11], 1.6. The composite z-score in [12] was 0.296; in assay [13], -0.0649; in [14] it was -0.891; in the assay on Lefty1, -0.507; in assay [16], 1.31. The composite Z-score in [1] is 0.122 (inactive). Moreover, the z-score was -1.15 in [15] and 0.231 (inactive) in [17].
For the molecule `C=CCC(OC(C)=O)[C@@H]1[C@@H](N(Cc2ccc(-c3ccccc3)cc2)C(=O)Cc2ccc(F)cc2)c2cc(OCCCO)ccc2N1C(=O)Cc1ccc(OC)cc1` (stereo not given in full), the composite z-score with Albumin (Bos taurus) is -0.0495; in assay [2], -0.0817; in assay [3], -0.141; in assay [4], 0.207; in assay [5], 0.377; in assay [6] it was 0.0514. Further, the composite z-score with Sam68 (KHDRBS1) was -0.274; in assay [7] it was -0.0031; in assay [8], 0.774; in [9], -0.148; in assay [10] it was -0.212; in [11], 0.328. Besides, the composite z-score in assay [12] is 0.397; in assay [13], 0.508; in [14], -0.472; in the assay with Lefty1, -0.0463; in [16] it was 0.687. Further, the composite Z-score in [1] was -0.101 (inactive). Also, the results for the z-score in assay [15] and in assay [17] were 0.626 and -0.51 (inactive), respectively.
As for `Cc1ccc(S[C@]2(C(=O)NCC(F)(F)F)CC(=O)N(C3CCCCC3)[C@@H]2c2ccc(CO)cc2I)cc1`, the composite z-score is 0.488 in the assay with Albumin (Bos taurus); -0.046 in assay [2]; -0.108 in assay [3]; 0.369 in assay [4]; 2.01 in assay [5]; 0.159 in assay [6]. The composite z-score with Sam68 (KHDRBS1) worked out at 1.3; in assay [7] it was 0.0471; in assay [8], 0.955; in assay [9], 0.21; in [10], 1.21; in assay [11], 0.543. For the same molecule, the composite z-score in assay [12] is 0.774; in assay [13], 0.969; in [14] it was 0.621; with Lefty1 it was 0.465; in assay [16], 0.395. For the same molecule, in assay [1], the composite Z-score is -0.132 (inactive). In addition, the z-score in [15] is 2.17; in [17], -0.691 (inactive).
`CC(CO)N1C(=O)[C@@H]2[C@H]3C(=O)OCC=C[C@H]3OC23C=CCN(Cc2ccccc2)C(=O)[C@@H]13` (stereo not given in full): the composite z-score in the assay with Albumin (Bos taurus) was 0.407; in assay [2], -0.308; in assay [3] it was -0.22; in [4] it was 0.905; in [5], -0.851; in [6] it was -0.419. For the same molecule, the composite z-score is -1.17 with Sam68 (KHDRBS1); -0.42 in assay [7]; -0.325 in assay [8]; 0.543 in assay [9]; -0.696 in assay [10]; 0.769 in assay [11]. For the same molecule, the composite z-score was -0.854 in [12]; -0.139 in [13]; -0.173 in [14]; -0.279 in the assay on Lefty1; 0.22 in [16]. Further, in [1], the composite Z-score was -0.106 (inactive). In addition, the z-score was -0.376 in assay [15] and -3.05 (inactive) in assay [17].
Take `NC(=O)N1C(=O)C2C(C1=O)C1C=C(CCCO)C2C(c2cccs2)N1Cc1cccc(OC(F)(F)F)c1` (stereo not given): the composite z-score with Albumin (Bos taurus) is 0.729; in assay [2], -0.023; in assay [3] it was -0.0534; in [4], 0.583; in assay [5], 0.789; in assay [6] it was -0.0259. In addition, the composite z-score in the assay on Sam68 (KHDRBS1) is 1.07; in [7], -0.0665; in assay [8], 0.434; in assay [9], 2.83; in assay [10], 0.416; in assay [11], 0.192. For the same molecule, the composite z-score was 0.692 in [12]; 0.82 in assay [13]; -0.0701 in assay [14]; 0.672 in the assay with Lefty1; 0.438 in assay [16]. Besides, the composite Z-score in assay [1] was -0.182 (inactive). Also, the results for the z-score in assay [15] and in [17] were 0.928 and -0.929 (inactive), respectively.
